Source: PubChem BioAssay (NCATS)
Results filed as inconclusive are left out. The source made the active and inactive calls. Unless noted, the call rests on the fitted dose curve; in most records, active means well fitted curve in the direction sought with a large enough effect; inconclusive means small, poorly fitted or top-dose-only effect, or another doubt; inactive means no such curve, though single readings can be large; an effect the other way counts as inactive or inconclusive.

Legend:
[1] = biological target: Lysosomal acid glucosylceramidase (Homo sapiens) (UniProt P04062); assay: Glucocerebrosidase-p2 (AID 348; in the data active means potency below about 10 µM; further: potency means the concentration at half of the fitted maximal effect); conditions: purified GBA, blue fluorogenic substrate, 40 min
Lysosomal acid glucosylceramidase (Homo sapiens), sequence (P04062 whole entry, looked up): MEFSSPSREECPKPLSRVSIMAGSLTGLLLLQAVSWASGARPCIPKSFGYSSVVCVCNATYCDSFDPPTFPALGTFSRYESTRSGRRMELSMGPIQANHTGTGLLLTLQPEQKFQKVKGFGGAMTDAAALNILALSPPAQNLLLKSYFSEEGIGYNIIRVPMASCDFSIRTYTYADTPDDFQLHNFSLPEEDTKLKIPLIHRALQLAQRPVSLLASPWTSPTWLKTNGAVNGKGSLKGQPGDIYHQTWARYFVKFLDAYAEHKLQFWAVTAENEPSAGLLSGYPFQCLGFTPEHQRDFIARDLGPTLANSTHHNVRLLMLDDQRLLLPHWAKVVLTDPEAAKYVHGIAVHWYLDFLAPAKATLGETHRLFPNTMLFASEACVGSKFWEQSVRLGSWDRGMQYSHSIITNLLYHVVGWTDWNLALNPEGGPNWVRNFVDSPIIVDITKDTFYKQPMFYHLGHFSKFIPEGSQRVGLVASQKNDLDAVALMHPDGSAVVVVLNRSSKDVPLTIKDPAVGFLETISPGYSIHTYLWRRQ
Outline: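 Compounds titrated from 0.6 nM upwards against 0.2 nM enzyme in pH 5.9 citric acid/KH2PO4, taurocholate, tween-20; blue fluorogenic substrate 80 uM, 40 min room temperature, stopped and read Ex 365/Em 440 for AC50.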

[2] = AP1 Signaling Pathway (AID 357; active means well fitted curve in either direction with a large enough effect, not every such curve was filed as active; further: on the % scale 0 is the no-effect control and ±100 the full control effect); conditions: ME-180 AP-1-bla reporter, EGF-induced, beta-lactamase ratio, 5 h; at 7.69 µM (top of the series) unless noted
Outline: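 AP-1-bla ME-180 cells with beta-lactamase reporter under AP-1 response element, stimulated with EC50 EGF; compounds titrated, 5 hours at 37 degrees Celsius. CCF4 read at 460/530 nm ratio; positive and negative modulators judged by AC50.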

[3] = biological target: Cytochrome P450 1A2 (Homo sapiens) (UniProt P05177); assay: p450-cyp1a2 (AID 410; calls by dose curve; further: potency means the concentration at half of the fitted maximal effect); conditions: recombinant CYP1A2, luciferin-ME demethylation, luminescence; series mostly up to 57 µM
Cytochrome P450 1A2 (Homo sapiens), sequence (P05177 whole entry, looked up): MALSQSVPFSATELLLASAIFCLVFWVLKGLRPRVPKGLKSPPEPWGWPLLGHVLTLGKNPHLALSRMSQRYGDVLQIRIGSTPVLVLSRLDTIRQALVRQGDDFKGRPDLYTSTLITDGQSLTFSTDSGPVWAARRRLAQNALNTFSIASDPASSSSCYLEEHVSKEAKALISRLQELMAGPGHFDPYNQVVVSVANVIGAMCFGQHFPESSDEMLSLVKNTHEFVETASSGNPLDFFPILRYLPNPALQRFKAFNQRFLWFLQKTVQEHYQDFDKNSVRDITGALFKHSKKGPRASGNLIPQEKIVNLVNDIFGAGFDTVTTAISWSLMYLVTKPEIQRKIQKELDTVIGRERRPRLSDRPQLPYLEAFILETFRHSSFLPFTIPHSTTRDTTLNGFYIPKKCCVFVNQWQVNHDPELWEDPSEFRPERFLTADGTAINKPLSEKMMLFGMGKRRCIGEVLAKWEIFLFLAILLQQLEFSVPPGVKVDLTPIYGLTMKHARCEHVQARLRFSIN
Outline: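 Luminescent readout of luciferin formed from Luciferin-ME by human CYP1A2; data normalized against complete inhibition by 57 uM furafylline. Enzyme 20nM, substrate 100uM at Km, 100mM KPO4 buffer, 60 min reaction at room temperature.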

[4] = NFAT Signaling Pathway (AID 444; active means well fitted curve in either direction with a large enough effect, not every such curve was filed as active;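 further: carbachol stimulus at about its EC50 of 1 µM final; on the % scale 0 is the no-effect control and ±100 the full control effect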); conditions: Jurkat NFAT-bla M1, carbachol, beta-lactamase ratio, 5 h; at 7.69 µM (top of the series) unless noted
Outline: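 Jurkat cells with NFAT-driven β-lactamase reporter and co-expressed M1 receptor, stimulated with carbachol (final 1 uM, ~EC50), compound titration, 5 h at 37 °C. CCF4 loaded 1 h at RT; 460/530 nm ratio gave %activity and AC50.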

[5] = Stat Signaling Pathway (AID 446; active means well fitted curve in either direction with a large enough effect, not every such curve was filed as active;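 further: ME-180 cervical cancer cells given 40 pM IL-6 alongside compound; SIE-controlled beta-lactamase reporter measured as 460/530 nm FRET emission ratio; on the % scale 0 is the no-effect control and ±100 the full control effect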); conditions: ME-180 SIE beta-lactamase reporter, IL-6 stimulated, 5 h; at 7.69 µM (top of the series) unless noted
Outline: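 ME-180 SIE-bla cells; overnight plating; cpd + IL-6 40 pM, 5 h, 37 C; LiveBLAzer 2.5 h RT; 460/530 nm emission ratio. Normalized to 300 pM IL-6 and 125 nM JAK inhibitor controls.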

[6] = biological target: Glucocorticoid receptor (Homo sapiens) (UniProt P04150); assay: GR-GFP Redistribution (AID 450;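 active means compounds whose dose series gives a full or clear partial fitted curve of increased nuclear translocation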; further: potency means the concentration at half of the fitted maximal effect); conditions: U2OS GR-GFP nuclear translocation, laser cytometry, 2 h
Glucocorticoid receptor (Homo sapiens), sequence (P04150 whole entry, looked up, the tested form may be a part): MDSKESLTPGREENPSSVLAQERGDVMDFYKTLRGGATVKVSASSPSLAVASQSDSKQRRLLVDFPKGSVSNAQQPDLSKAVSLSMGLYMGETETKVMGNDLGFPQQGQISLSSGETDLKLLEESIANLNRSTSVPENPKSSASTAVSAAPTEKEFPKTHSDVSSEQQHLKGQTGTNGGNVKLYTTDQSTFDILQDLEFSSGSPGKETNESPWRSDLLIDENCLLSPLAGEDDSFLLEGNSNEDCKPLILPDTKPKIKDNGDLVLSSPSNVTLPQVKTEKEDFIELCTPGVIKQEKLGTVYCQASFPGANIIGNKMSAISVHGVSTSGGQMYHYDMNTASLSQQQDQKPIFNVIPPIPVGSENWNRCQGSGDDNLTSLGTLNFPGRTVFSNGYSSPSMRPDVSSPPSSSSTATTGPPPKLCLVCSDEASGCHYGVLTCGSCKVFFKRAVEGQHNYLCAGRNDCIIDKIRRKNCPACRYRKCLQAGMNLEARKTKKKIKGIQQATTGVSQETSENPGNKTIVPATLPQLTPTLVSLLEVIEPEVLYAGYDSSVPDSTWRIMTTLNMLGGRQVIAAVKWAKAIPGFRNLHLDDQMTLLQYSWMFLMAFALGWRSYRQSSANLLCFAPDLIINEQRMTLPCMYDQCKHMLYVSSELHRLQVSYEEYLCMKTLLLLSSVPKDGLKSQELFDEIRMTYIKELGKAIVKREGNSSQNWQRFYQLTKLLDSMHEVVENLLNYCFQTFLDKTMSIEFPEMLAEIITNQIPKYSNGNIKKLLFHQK

[7] = biological target: Glucocorticoid receptor (Homo sapiens) (UniProt P04150); assay: GR-EFC Redistribution (AID 451; calls by dose curve; further: potency means the concentration at half of the fitted maximal effect); conditions: CHO-K1 GR-EFC translocation, beta-gal luminescence, 2 h
Outline: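 CHO-K1 cells expressing nuclear EA and GR-ED fragments of b-gal; compounds titrated up to 46 uM final, 2 h at 37 C. GR nuclear translocation read as complemented b-gal luminescence after 1 h RT detection.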

[8] = biological target: Mitogen-activated protein kinase 10 (Mus musculus) (UniProt Q61831); assay: JNK3 AlphaScreen Assay (AID 530; active means well fitted curve in either direction with a large enough effect, not every such curve was filed as active;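 further: kinase came from lysate of stimulated human HepG2 cells; signal reports phosphorylation of biotinylated GST-cJun 1-79 at Ser73 with 10 µM ATP; on the % scale 0 is the no-effect control and ±100 the full control effect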); conditions: JNK3 lysate, c-Jun phosphorylation; series mostly up to 57.1 µM
Outline: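 Pre-activated (IL-1β/TNFα) JNK3 in HepG2 lysates phosphorylates biotin-GST-cJun(1-79), 10 uM ATP; anti-phospho-cJun(Ser73) AlphaScreen read at room temperature, pH 7.6 Tris buffer. Compounds pre-incubated 15 min as titrations.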

[9] = biological target: 3',5'-cyclic-AMP phosphodiesterase 4B (Homo sapiens) (UniProt Q07343); assay: qHTS Assay for Inhibitors of PDE-IV (AID 607; active means well fitted activation curve with a large enough effect in the main read-out, with a control signal flat, not every such curve was filed as active; further: % of control where 0% means no effect); conditions: HEK293 ACTOne CNG channel cells, membrane potential fluorescence; series mostly up to 22.9 µM
3',5'-cyclic-AMP phosphodiesterase 4B (Homo sapiens), sequence (Q07343 whole entry, looked up): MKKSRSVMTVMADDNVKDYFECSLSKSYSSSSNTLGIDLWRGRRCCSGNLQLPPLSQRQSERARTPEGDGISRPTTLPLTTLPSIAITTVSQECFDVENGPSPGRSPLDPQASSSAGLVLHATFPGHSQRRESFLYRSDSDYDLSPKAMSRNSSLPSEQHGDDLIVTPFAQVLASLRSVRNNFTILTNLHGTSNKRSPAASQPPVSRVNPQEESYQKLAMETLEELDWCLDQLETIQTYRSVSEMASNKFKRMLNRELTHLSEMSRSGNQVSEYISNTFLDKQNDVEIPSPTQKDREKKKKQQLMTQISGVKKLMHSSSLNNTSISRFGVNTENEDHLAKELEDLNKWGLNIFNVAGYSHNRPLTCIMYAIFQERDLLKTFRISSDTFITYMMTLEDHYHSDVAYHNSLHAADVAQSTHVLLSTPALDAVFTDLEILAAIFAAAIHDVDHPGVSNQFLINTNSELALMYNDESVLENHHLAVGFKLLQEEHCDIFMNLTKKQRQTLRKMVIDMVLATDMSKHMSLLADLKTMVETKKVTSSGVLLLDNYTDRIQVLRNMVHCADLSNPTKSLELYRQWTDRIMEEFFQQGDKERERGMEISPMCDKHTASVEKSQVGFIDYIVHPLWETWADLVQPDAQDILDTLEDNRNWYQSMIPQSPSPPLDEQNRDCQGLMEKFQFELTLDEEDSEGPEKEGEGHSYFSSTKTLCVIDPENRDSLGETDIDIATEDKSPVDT
Outline: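 ACTOne HEK293 cells carry a modified cAMP-gated CNG channel and express endogenous PDE4; plated 1000 cells/well, compounds up to 22.9 uM final. Membrane-potential dye fluorescence (ex 535/em 590) was read; parental cells received 10 uM forskolin + 100 uM RO 20-1724.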

[10] = biological target: Cytochrome P450 3A4 (Homo sapiens) (UniProt P08684); assay: qHTS Assay for Activators of Cytochrome P450 3A4 (AID 885); conditions: recombinant CYP3A4, Luciferin-PPXE luminescence, 60 min; series mostly up to 57.1 µM; further: nearly all actives have a fitted effect of over 65% in size
Cytochrome P450 3A4 (Homo sapiens), sequence (P08684 whole entry, looked up): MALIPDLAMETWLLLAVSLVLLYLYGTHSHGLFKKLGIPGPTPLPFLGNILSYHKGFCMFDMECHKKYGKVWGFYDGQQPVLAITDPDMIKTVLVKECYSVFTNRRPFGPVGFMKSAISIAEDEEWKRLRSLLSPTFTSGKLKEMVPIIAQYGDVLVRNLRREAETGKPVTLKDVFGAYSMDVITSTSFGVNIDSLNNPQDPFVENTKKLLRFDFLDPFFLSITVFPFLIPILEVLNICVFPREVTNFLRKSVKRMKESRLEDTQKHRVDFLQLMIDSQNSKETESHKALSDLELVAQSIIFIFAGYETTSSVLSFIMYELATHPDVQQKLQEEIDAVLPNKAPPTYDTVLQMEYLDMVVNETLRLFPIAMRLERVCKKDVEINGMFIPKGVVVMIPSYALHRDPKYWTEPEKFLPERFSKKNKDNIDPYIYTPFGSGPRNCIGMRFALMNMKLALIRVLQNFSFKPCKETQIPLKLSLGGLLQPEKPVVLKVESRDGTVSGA
Outline: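 20nM CYP3A4 + 25uM Luciferin-PPXE (=KM), 200mM KPO4; cpd 10 min RT; NADPH regen, 60 min RT; stop w/ detection buffer, 20 min; luminescence. Normalized to 57 uM ketoconazole.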

[11] = qHTS Assay for Identification of Small Molecule Agonists for Hypoxia Response Element Signaling Pathway (AID 914; active means well fitted activation curve with a large enough effect in the signal ratio, with a control signal flat, not every such curve was filed as active; the % refers to the signal ratio; further: % of control where 0% means no effect); conditions: ME-180 (cervical carcinoma) HRE-bla reporter, beta-lactamase ratio, CoCl2, 17 h; activation: stronger effect = higher value
Outline: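 Positive modulation of EC50 CoCl2-induced hypoxia response element signaling is measured in ME-180 cells with a beta-lactamase reporter. Compounds are titrated, incubation runs 17 hours, and %Activity derives from the blue/green ratio.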

[12] = qHTS Assay for Lipid Storage Modulators (AID 1519; calls by dose curve); conditions: Drosophila S3 cells, BODIPY lipid droplet/cell ratio, laser cytometry, cells loaded with oleic acid; for activity change, negative = inhibition: at 57.5 µM (top of the series)
Outline: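 Cells seeded at 5,000 per well were treated with compounds over a concentration series and loaded with oleic acid (400 uM, as added). Lipid droplet fluorescence (488 nm excitation, 500-530 nm channel) was read by laser-scanning cytometry and normalized to 20 uM Triacsin C.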

[13] = biological target: Dual specificity protein kinase CLK4 (Homo sapiens) (UniProt Q9HAZ1); assay: qHTS Assay for Inhibitors of CDC-like Kinase 4 (ADP-Glo Assay) (AID 1771); conditions: recombinant CLK4, ADP-Glo luminescence; series mostly up to 80 µM; further: on the % scale 0 is the no-effect control and ±100 the full control effect; nearly all actives have a fitted effect of over 70% in size
Dual specificity protein kinase CLK4 (Homo sapiens), sequence (Q9HAZ1 whole entry, looked up): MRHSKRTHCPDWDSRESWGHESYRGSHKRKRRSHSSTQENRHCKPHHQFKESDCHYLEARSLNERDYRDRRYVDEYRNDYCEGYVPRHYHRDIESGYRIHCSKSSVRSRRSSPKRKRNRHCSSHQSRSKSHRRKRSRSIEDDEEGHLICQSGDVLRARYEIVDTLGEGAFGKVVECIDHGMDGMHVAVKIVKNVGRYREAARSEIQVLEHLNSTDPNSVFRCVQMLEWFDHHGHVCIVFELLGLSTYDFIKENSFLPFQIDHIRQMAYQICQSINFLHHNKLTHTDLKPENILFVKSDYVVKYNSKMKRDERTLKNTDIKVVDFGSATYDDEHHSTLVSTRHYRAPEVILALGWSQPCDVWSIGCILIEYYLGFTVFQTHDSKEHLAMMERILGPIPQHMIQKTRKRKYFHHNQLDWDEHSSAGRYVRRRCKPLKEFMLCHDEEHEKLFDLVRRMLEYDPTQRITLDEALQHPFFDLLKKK
Outline: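 Luminescence from ADP-Glo reports ADP produced by 25 nM Clk4 acting on 100 uM RS repeat peptide with 1 uM ATP over 1 hr at room temperature; residual ATP is depleted before ADP is converted to ATP for detection.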

[14] = biological target: Dual specificity protein kinase CLK4 (Homo sapiens) (UniProt Q9HAZ1); assay: qHTS Assay for Inhibitors of CDC-like Kinase 4 (ADP-FP Assay) (AID 1795); conditions: Transcreener ADP fluorescence polarization; series mostly up to 50 µM;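 further: recombinant human CLK4 phosphorylating RS repeat peptide at 1 µM ATP; on the % scale 0 is the no-effect control and ±100 the full control effect; nearly all actives have a fitted effect of over 60% in size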
Outline: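 Clk4 6.25 nM; RS peptide 100 uM; ATP 1 uM; 25 mM Tris pH 7.5, 10 mM MgCl2; 1 h reaction. ADP detected via antibody/orange tracer FP displacement; TG003 positive control.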

[15] = biological target: Ubiquitin carboxyl-terminal hydrolase 1 (Homo sapiens) (UniProt O94782); assay: Inhibitors of USP1/UAF1: Pilot qHTS (AID 504865); conditions: purified USP1/UAF1, Ub-rhodamine cleavage fluorescence; series mostly up to 54.9 µM;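 further: rhodamine fluorescence freed from ubiquitin-rhodamine substrate followed over time; top concentration of the series differs between compounds; on the % scale 0 is the no-effect control and ±100 the full control effect; nearly all actives have a fitted effect of over 35% in size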
Ubiquitin carboxyl-terminal hydrolase 1 (Homo sapiens), sequence (O94782 whole entry, looked up): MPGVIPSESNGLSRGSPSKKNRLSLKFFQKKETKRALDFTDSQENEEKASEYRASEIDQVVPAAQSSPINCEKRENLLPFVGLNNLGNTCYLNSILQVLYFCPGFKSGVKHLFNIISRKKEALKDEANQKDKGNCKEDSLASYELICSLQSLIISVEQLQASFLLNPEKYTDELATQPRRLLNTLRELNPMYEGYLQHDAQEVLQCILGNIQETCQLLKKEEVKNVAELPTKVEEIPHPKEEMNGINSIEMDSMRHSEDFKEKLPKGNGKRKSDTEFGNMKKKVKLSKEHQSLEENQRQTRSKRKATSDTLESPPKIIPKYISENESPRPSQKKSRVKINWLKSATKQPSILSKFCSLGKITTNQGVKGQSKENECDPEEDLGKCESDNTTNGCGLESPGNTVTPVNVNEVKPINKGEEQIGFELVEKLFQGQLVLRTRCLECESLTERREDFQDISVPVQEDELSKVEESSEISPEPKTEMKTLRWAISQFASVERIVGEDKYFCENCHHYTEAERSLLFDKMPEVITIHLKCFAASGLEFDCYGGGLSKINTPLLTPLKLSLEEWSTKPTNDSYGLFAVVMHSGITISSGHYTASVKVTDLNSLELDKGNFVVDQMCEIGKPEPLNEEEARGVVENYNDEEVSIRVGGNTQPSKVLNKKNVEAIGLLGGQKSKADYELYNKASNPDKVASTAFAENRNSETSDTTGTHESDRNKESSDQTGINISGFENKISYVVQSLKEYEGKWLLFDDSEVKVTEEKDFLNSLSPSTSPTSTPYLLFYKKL
Outline: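 In 50mM HEPES pH 7.8 containing 0.5mM EDTA, 1mM TCEP, 0.1 mg/ml BSA and 0.01% Tween-20, 1nM USP1/UAF1 is exposed to compound for 15 min, then Ub-Rho (150nM final) is added and fluorescence is read over time.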

[16] = biological target: Cytochrome P450 3A4 (Homo sapiens) (UniProt P08684); assay: qHTS Assay for Inhibitors and Substrates of Cytochrome P450 3A4 (AID 884); conditions: recombinant CYP3A4, Luciferin-PPXE luminescence; series mostly up to 57.1 µM; further: nearly all actives have a fitted effect of over 50% in size; further: potency means the concentration at half of the fitted maximal effect
Outline: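 20 nM human CYP3A4 with 25 uM Luciferin-PPXE (at KM) in 200 mM KPO4, preincubated 10 min with compound; NADPH regeneration started a 60 min RT reaction. Luciferin detected by luminescence, normalized to 57 uM ketoconazole as full inhibition.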

[17] = Confirmation and Secondary Assay for Modulators of Hemoglobin Beta Chain Splicing at IVS2 654 locus (AID 910); conditions: HeLa EGFP-654 splicing reporter, GFP fluorescence, 48 h; series mostly up to 38.3 µM;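 further: HeLa cells stably carrying EGFP split by mutant beta-globin IVS2-654 intron; % of control where 0% means no effect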
Outline: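 HeLa cells stably expressing EGFP interrupted by β-globin IVS2-654 intron, seeded overnight in Opti-MEM/2% FCS, then treated 2 days at 37 °C. Restored splicing read as total peak GFP intensity per well by laser scanning cytometry (488 nm excitation, 500–520 nm emission); 500 nM antisense PNA as control.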

[18] = Confirmation and Secondary Assay for Modulators of Hemoglobin Beta Chain Splicing at IVS2 705 locus (AID 930); conditions: HeLa EGFP-705 splicing reporter, GFP fluorescence, 48 h; series mostly up to 38.3 µM;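 further: HeLa cells stably expressing the EGFP-705 splicing reporter; GFP fluorescence per well restored by corrected splicing of the IVS2-705 intron in EGFP; % of control where 0% means no effect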
Outline: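 First, HeLa EGFP-705 cells are seeded at 500/well in Optimem with 2% FCS and left overnight. Next, compound or DMSO is added for 2 days. Finally wells are laser-scanned and total peak GFP intensity scored.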

[19] = measured here: cell count channel max response
[20] = measured here: lipid channel max response

CN1CCN(c2ncc3ncc(=O)n(Cc4ccc(F)cc4)c3n2)CC1
5.89%: max response [12, 19]
7.12%: max response [12, 20]
active: Potency [3] 25.1 µM
inactive: Potency [1] > 11.4 µM | activity change, negative = inhibition [2] -13.9% | activity change, negative = inhibition [4] -8.56% | activity, negative = inhibition [5] -18.8% | Potency [6] > 9.22 µM | Potency [7] > 46 µM | Potency [8] | Potency [9] | Potency [10] | activation [11] -5.68% | activity change, negative = inhibition [12] 2.71% | Potency [13] | Potency [14] | Potency [15]

COc1ccc2ccc(=O)oc2c1
inactive: Potency [16] | Potency [17] | outcome [18] | activity change, negative = inhibition [12] 7.71% | Potency [15]
-2.86%: max response [12, 19]
5.5%: max response [12, 20]

O=c1c(-c2cccs2)nc2cnc(N3CCNCC3)nc2n1C1CC1
active: Potency [3] 2 µM | Potency [16] 6.31 µM
-0.825%: max response [12, 20]
inactive: Potency [1] > 11.4 µM | activity change, negative = inhibition [2] 5.15% | activity change, negative = inhibition [4] 0.706% | activity, negative = inhibition [5] 14.5% | Potency [6] > 9.22 µM | Potency [7] > 46 µM | Potency [8] | Potency [9] | Potency [10] | activity change, negative = inhibition [12] 1.95% | Potency [14] | Potency [15]
1.24%: max response [12, 19]
